This is an account of results in PubChem BioAssay AID2653 (National Center for Advancing Translational Sciences (NCATS), 2010).

Inconclusive results are not listed. A number with no mark means an inactive call. Calls follow the shape of the dose curve; as a rule, active = well fitted curve in the direction sought with a large enough effect; inconclusive = small, poorly fitted or top-dose-only effect, or another doubt; inactive = no such curve, though single readings can be large or run the other way.

A short description of the experiment: Secondary Assay for Activators of Human Pyruvate Kinase M2 isoform - Cell Titer Glo Cytotoxicity for Probe SAR. Also: % of control where 0% means no effect. As to conditions: HeLa viability, CellTiter-Glo ATP luminescence, 24 h; series mostly up to 58.2 µM; activity change, negative = cytotoxicity: at the top concentration. In a few lines: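 Cytotoxicity read as ATP content (CellTiter-Glo luminescence) in HeLa cells after 24 h compound exposure at 37 C, following 24 h pre-plating at 500 cells/well; doxorubicin as control.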
(Cellular ATP, detected with luciferase, serves as a proxy for viable cell number.)
Take `CC(=O)N1c2ccc(S(=O)(=O)Nc3ccc(C)c(C)c3)cc2CC1C` (configuration not stated): the “activity change, negative = cytotoxicity” value was -24.5%.

Take `O=C1CCc2cc(S(=O)(=O)Nc3cccc(Oc4ccccc4)c3)ccc2N1`: the “activity change, negative = cytotoxicity” value was -9.43%.

Consider `Cc1ccc(NS(=O)(=O)c2cc3c(cc2F)NC(=O)CC3)cc1Cl`, for which the “activity change, negative = cytotoxicity” value is -30.8%.

For the compound `Cc1ccc(NS(=O)(=O)c2ccc3c(c2)oc(=O)n3C)cc1C`, the “activity change, negative = cytotoxicity” value is -9.4%.

For the compound `O=C1c2ccccc2C(=O)N1c1cccc2ncccc12`, the “activity change, negative = cytotoxicity” value was -7.26%.

For the compound `CC(=O)N1CCc2cc(S(=O)(=O)Nc3ccc(C)c(C)c3)ccc21`, the “activity change, negative = cytotoxicity” value is -12.7%.

Consider `Cc1ccc(NS(=O)(=O)c2cc3c(cc2Br)NC(=O)CO3)cc1C`, for which the “activity change, negative = cytotoxicity” value is -10.6%.

For `Cc1cc2c(s1)c1cnn(Cc3ccccc3F)c(=O)c1n2C`, the “activity change, negative = cytotoxicity” value was -16.6%.

As for `Cc1ccc(NS(=O)(=O)c2cc3c(cc2N2CCCCC2)NC(=O)CC3)cc1C`, the “activity change, negative = cytotoxicity” value was -17.1%.

As for `Cc1ccc(NS(=O)(=O)c2ccc3c(c2)CCO3)cc1C`, the “activity change, negative = cytotoxicity” value is 13.2%.

In the case of `O=C1CCc2cc(S(=O)(=O)Nc3ccc(Cl)c(Cl)c3)ccc2N1`, the “activity change, negative = cytotoxicity” value was -17.3%.

For `Nc1cc(S(=O)(=O)N2CCN(S(=O)(=O)c3ccc4c(c3)OCCO4)CC2)ccn1`, the “activity change, negative = cytotoxicity” value was -8.75%.

Take `Cc1ccn2c(NC3CCCCC3)c(-c3ccc(C)o3)nc2c1`: the “activity change, negative = cytotoxicity” value was -12.8%.

With `Cc1ccc(NS(=O)(=O)c2ccc3c(c2)CCC(=O)N3)cc1C`, the “activity change, negative = cytotoxicity” value was -10.7%.

For `O=C1c2ccccc2C(=O)N1Cc1cccnc1`, the “activity change, negative = cytotoxicity” value is -7.71%.

Regarding `Fc1ccccc1-c1ccc(-c2nc3ccc(Cl)cn3c2Nc2ccc(Cl)cc2)o1`, the “activity change, negative = cytotoxicity” value was 1.15%.

As to `O=C1CCc2cc(S(=O)(=O)Nc3ccc4c(c3)CCC4)ccc2N1`, the “activity change, negative = cytotoxicity” value is -21.2%.

Turning to `O=C1CCc2cc(S(=O)(=O)Nc3ccc(-c4ccccc4)cc3)ccc2N1`, the “activity change, negative = cytotoxicity” value is -9.66%.

Consider `Cc1ccc(NS(=O)(=O)c2ccc3[nH]c(=O)[nH]c3c2)cc1C`, for which the “activity change, negative = cytotoxicity” value is -4.73%.

For `Cc1ccc(NS(=O)(=O)c2cc3c(cc2N(C)C)NC(=O)CC3)cc1C`, the “activity change, negative = cytotoxicity” value was 1.2%.

In the case of `Cc1cccc(NS(=O)(=O)c2ccc3c(c2)CCC(=O)N3)c1`, the “activity change, negative = cytotoxicity” value was -19.5%.

As to `CSc1cc2c(s1)c1cnn(Cc3cccc(N)c3)c(=O)c1n2C`, the “activity change, negative = cytotoxicity” value is -21.7%.

As to `O=C1c2ccccc2C(=O)N1c1ccc(Cl)cc1`, the “activity change, negative = cytotoxicity” value was -19.6%.

Turning to `Cc1ccc(Nc2c(-c3ccc(C)s3)nc3cccc(C)n23)cc1`, the “activity change, negative = cytotoxicity” value is -7.47%.

Take `CSc1cc2c(s1)c1cnn(Cc3cccc(O)c3)c(=O)c1n2C`: the “activity change, negative = cytotoxicity” value is 1.75%.

As for `Cc1ccc(NS(=O)(=O)c2ccc3c(ccn3C)c2)cc1C`, the “activity change, negative = cytotoxicity” value was -14.2%.

With `O=C1c2ccccc2C(=O)N1c1ccccc1O`, the “activity change, negative = cytotoxicity” value was -14.7%.

Turning to `COc1ccc(-c2nc3cccc(C)n3c2Nc2ccc(C)cc2)cc1`, the “activity change, negative = cytotoxicity” value was -17%.

As for `Cc1ccccc1Nc1c(-c2ccc(Cl)s2)nc2ccccn12`, the “activity change, negative = cytotoxicity” value is -12.1%.

In the case of `COc1cccc(Cn2ncc3c4sc(S(C)=O)cc4n(C)c3c2=O)c1` (configuration not stated), the “activity change, negative = cytotoxicity” value was -2.09%.

Regarding `Cc1ccc2nc(-c3ccc(C)o3)c(Nc3ccccc3)n2c1`, the “activity change, negative = cytotoxicity” value was -26.6%.

With `O=C1c2ccccc2C(=O)N1Cc1ccccc1`, the “activity change, negative = cytotoxicity” value is -17.4%.
